Data reported in article PMC12136788.
Over roughly 24,000 sequences, “enrichment r” has its median near 0.99; the highest 2% begin near 3.7. The list comes from a sample in which the highest values are over-represented; it also holds similar and randomly drawn sequences.

T1: UNK ZnF1-3 (human, UniProt Q9C0B0 31-174)
T1 sequence: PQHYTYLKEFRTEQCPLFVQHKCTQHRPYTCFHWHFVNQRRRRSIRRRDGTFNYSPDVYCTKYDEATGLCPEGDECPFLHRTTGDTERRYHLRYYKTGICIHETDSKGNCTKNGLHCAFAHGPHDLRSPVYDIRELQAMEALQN

B1: 69202206_69203042_311_CDS_ENSG00000135679_ENST00000462284|human|control|control (ssRNA)
RNA: GGGAGUUCUACAGUCCGACGAUCUGAGGUGGUUACAGCACCAUCAGUAGGUACAGACAUGUUGGUAUUGCACAUUUGCCUGCUCCUCACCAUCCGGGGUUUUCGCGCUUGGAGUCGGGGGUCCCUCAAGACUCCCCAGUUUCCCAACAGAGGAUUGAGCAUCA
B2: chr4:40680069:40680070:+_ENSMUSG00000028410_ENSMUST00000030118|mus_hu|motif|central (ssRNA)
RNA: GGGAGUUCUACAGUCCGACGAUCAAAAUCAGAGCUUUUAUAUUUGCGUUUAUUCUUCAUUUAACUUUUUAAAACACGGCGGUAGUUUAUUAAAACAAAAACAAGAGCAAGUAGUGAGCAUAUUAUGAUUACAGUCCUUCACUCCAACAGAGGAUUGAGCAUCA
B3: chr5:122939345:122939346:-_ENSMUSG00000029467_ENSMUST00000031423|mus_mus|FALSE|FALSE (ssRNA)
RNA: GGGAGUUCUACAGUCCGACGAUCCUUUCUGUCCUGUCGAUACACUUUGCCCAUUUCAGGCUCAUAUUCCUUAAGAGCUUCUAUUGCAUUUUCAGCAUUUCUUUCCUGCCACACACCCACGAUUGCAUUGGCUACCAAGAUAAGCAACAGAGGAUUGAGCAUCA
B4: 116785305_116785425_2892_3pUTR_ENSMUSG00000055531_ENSMUST00000069168|mouse|control|control (ssRNA)
RNA: GGGAGUUCUACAGUCCGACGAUCAAAAAAUGAAAGAAAGGAAAAAAAAAGAAAAAAAAAUCAGCUGAUUAACUCUAAUCAAGCAUAGAUCAACAAGGUUACAGGAAUACACACACAAUUCCUUGAGCCAUGAAGACAGUGUAACAACAGAGGAUUGAGCAUCA
B5: chr1:130270616:130270617:-_ENSMUSG00000026356_ENSMUST00000027602|mus_hu|FALSE|FALSE (ssRNA)
RNA: GGGAGUUCUACAGUCCGACGAUCGUAAUGGUAAUUAAAAGCCAUUUCAAUGUCCAAACCAACAAACUCAGUUAGAUGUCUAUGGGUAUUAGAGUCUUCCGCUCUGAAUACUGGUCCAAUAGAGAAAACCUUCUCAAAAUCAGCCAACAGAGGAUUGAGCAUCA
B6: chr14:31337589:31337590:+_ENSMUSG00000021962_ENSMUST00000022535|mus_mus|motif|central (ssRNA)
RNA: GGGAGUUCUACAGUCCGACGAUCAAUGACCUGUAUCAUAGAAACGAAGACACUUUUCAUUCAAAGAAUAUCUCAAAAUUACGGUUGCUGAAAUAAUCAAAUUCUACAUUAAAAUAUUACCAAACACCAUUACAUGCCAUAAAACAACAGAGGAUUGAGCAUCA
B7: chr1:58468927:58468928:-_ENSMUSG00000026034_ENSMUST00000148330|mus_mus|mus_mus_mus_hu_False|38_108 (ssRNA)
RNA: GGGAGUUCUACAGUCCGACGAUCAAUCUAUAAUUACGAUGUUCAUUACCUUAGCUAUGUACUUAAUGAACCAAAUUACCCAAACAAAAUAAACAUGUUUACAAAUUAAUGUUAAGAAUUUACAAAGCUGUACAAAAUAACUUACAACAGAGGAUUGAGCAUCA
B8: chr1:135503150:135503151:-_ENSMUSG00000090553_ENSMUST00000166915|mus_hu|motif|central (ssRNA)
RNA: GGGAGUUCUACAGUCCGACGAUCUUCUGCAUCAUCUAAUACAAGGUUCAUAUACUCAUCAAAACCAAUGAUACAGCCUUCGGUCCGCAUAUUCACUUGCUCAUAGAGCCACACCUGAAUCCGCGAUCUCUGAAAUAAUCAUAACAACAGAGGAUUGAGCAUCA
B9: 67235911_67236031_3360_3pUTR_ENSMUSG00000036371_ENSMUST00000042990|mouse|control|control (ssRNA)
RNA: GGGAGUUCUACAGUCCGACGAUCAACAUUCAAAAAUCUUAAACAAGAAUUAUCUUACGAUAAUGAAAAAGGGAAACCAAGAAACAUAUAAAGGGGUUCCCACUUGAUUGCUUUUAUCUUUUAGGAAAUGAGCAUGAAAAUAAACAACAGAGGAUUGAGCAUCA
B10: 97946324_97946444_1485_ncRNA_ENSMUSG00000021666_ENSMUST00000159321|mouse|control|control (ssRNA)
RNA: GGGAGUUCUACAGUCCGACGAUCUGAUUCUGAAAUCAUGUAAAUUAAGAUUUGUUAGGCUGUUUUUUUUUUAAAUAAACCAUCUUUUUAUUGAUUGAAUCUUUCUAUCCCUGAAUCAAACACUGAAUCUUUUAUGUGAGCAGCCAACAGAGGAUUGAGCAUCA
B11: chr3:41281487:41281488:+_ENSG00000168036_ENST00000349496|hu_hu|motif|central (ssRNA)
RNA: GGGAGUUCUACAGUCCGACGAUCCUACGAGAGACUUAAAAAACAGUUACUGCAAAAAAAAAAAAAAAAAAAAAAAAAGAGCGGCUUCAAAGCAAGCAAAGUCAGUACCAUUACAGAUAUUCUUAAAAAAAAAAAAAAAAAAAUCAACAGAGGAUUGAGCAUCA
B12: chr1:100327937:100327938:+_ENSG00000162688_ENST00000361915|hu_hu|motif|central (ssRNA)
RNA: GGGAGUUCUACAGUCCGACGAUCUUCUUUUGCAACCCUAAGUCUGCUUUCCCAUUCAUCAAAAGGUCCCAAACACUUAGCGGAAAAUGUCUGAAGAGUAACACAGUCCAAGGGUAGCACAUGAUUAUCAGCACCAACACGUAACAACAGAGGAUUGAGCAUCA
B13: chr1:38489359:38489360:+_ENSG00000183520_ENST00000537711|hu_mus|FALSE|FALSE (ssRNA)
RNA: GGGAGUUCUACAGUCCGACGAUCAGUCAUGAUUACAAAACAGGAAGACCAAGCCAUUUGAAUUAAUAAAAUCUGAAGUUAUUACAAAAGACAGGAGGAAAAGAUAAUAAUUCUUUUCGAUACAGAAUGCUGAGGCUUAAUUUUCAACAGAGGAUUGAGCAUCA

These binders were tested against T1, UNK ZnF1-3 (assay: nsRBNS (natural sequence RNA bind-n-seq); RBNS binding buffer (assumed for nsRBNS): 25 mM Tris pH 7.5, 150 mM KCl, 3 mM MgCl2, 0.01% Triton X-100, 500 ug/ml BSA, 20 U/ml SUPERase-In, 4 C; UNK is unkempt and MSI1 is Musashi-1; names of the RNAs are library labels; protein concentration not given here; high values mean tight binding).

Q: With B1 as the binder, how does the binding signal read?
A: 0.532 enrichment R

Q: With B2 as the binder, how does the binding signal read?
A: 1.05 enrichment R

Q: B3 was tested. Which binding signal did it give?
A: 0.9 enrichment R

Q: B4 was tested. Which binding signal did it give?
A: 4.36 enrichment R

Q: B5 was tested. Which binding signal did it give?
A: 0.771 enrichment R

Q: Which binding signal does the source give for B6 here?
A: 0.998 enrichment R

Q: Which binding signal does the source give for B7 here?
A: 0.436 enrichment R

Q: B8 was tested. Which binding signal did it give?
A: 1.18 enrichment R

Q: For B9, which binding signal is on record?
A: 5.78 enrichment R

Q: For B10, which binding signal is on record?
A: 0.66 enrichment R

Q: How did the binding signal turn out when B11 was run?
A: 8.09 enrichment R

Q: With B12 as the binder, how does the binding signal read?
A: 1.32 enrichment R

Q: For B13, which binding signal is on record?
A: 8.05 enrichment R
